Data as given in PubChem BioAssay (Tox21).
Several values for one entry are separate records, joined by “and”; a condition that tells them apart may be missing. Equal entries are not always repeated. Records with an inconclusive call do not appear. Entries that show only a call come without a potency. More than one record can exist for a structure, and the calls need not agree. Activity calls are given as the source filed them. The call rests on the fitted dose curve.

Test: Nuclear factor erythroid 2-related factor 2/antioxidant responsive element (Nrf2/ARE) small molecule agonists: luciferase reporter gene qHTS assay in human keratinocytes (AID 1919969); further: nearly all actives have a fitted effect of over 35% in size
Potency means the concentration at half of the fitted maximal effect.

Row | Compound | Potency
1 | CC(=O)N(CC(O)CO)c1c(I)c(C(=O)NCC(O)CO)c(I)c(C(=O)NCC(O)CO)c1I (centres undefined) | inactive
2 | CNCCCC12CCC(c3ccccc31)c1ccccc12 | inactive
3 | CCCCCCCCCOCC1CO1 (centres undefined) | inactive
4 | Cn1cnc([N+](=O)[O-])c1Sc1ncnc2nc[nH]c12 | 27.1 µM (active) and inactive
5 | CC(=O)OCc1ccccc1 | inactive
6 | CCC(COC(=O)CCS)(COC(=O)CCS)COC(=O)CCS | inactive
7 | CCCCc1ccc(Cl)cc1 | inactive
8 | CCCOC(C)=O | inactive
9 | CCN(CCO)c1cccc(C)c1 | inactive
10 | CCCCCCCC(=O)[O-].CCCCCCCC(=O)[O-].[Zn+2] | inactive
11 | CN(C)c1ccc(C(=N)c2ccc(N(C)C)cc2)cc1 | 60.4 µM (active) and 52.4 µM (active)
12 | C[N+](C)(C)CC[N+]1(C)Cc2c(Cl)c(Cl)c(Cl)c(Cl)c2C1 | inactive
13 | Cc1oc(C)c(C(=O)Nc2ccccc2)c1C | inactive
14 | CC(=O)OC[C@H]1O[C@@H](OC(C)=O)[C@H](OC(C)=O)[C@@H]1OC(C)=O | inactive
15 | C=CCOCC(O)CO (centres undefined) | inactive
16 | CCN(CC)c1ccc(C(=O)c2ccccc2C(=O)O)c(O)c1 | inactive
17 | CNCCO | inactive
18 | CN/C(=C\[N+](=O)[O-])NCCSCc1ccc(CN(C)C)o1 | inactive
19 | O=C1OC2(c3ccccc31)c1cc(Br)c(O)c(Br)c1Oc1c2cc(Br)c(O)c1Br | inactive
20 | CCOc1ccc2c(c1)C(C)=CC(C)(C)N2 | 68.2 µM (active) and 68.6 µM (active)
21 | CCCCCCCC(=O)N(C)C | inactive
22 | O=c1[nH]c(=O)c2ccccc2o1 | inactive
23 | Nc1c(Br)cc([N+](=O)[O-])cc1Br | inactive
24 | C=C(C)[C@H]1CC=C(C)C(=O)C1 | inactive
25 | CCN(CC)c1ccc(C=O)c(O)c1 | inactive
26 | NC(=O)Nc1ccccc1 | inactive
27 | NC(=O)c1ccccc1N | inactive
28 | CCCCCCCCCCCCCCCC(=O)NCCO | inactive
29 | N#C[C@@H]1C[C@@H]2C[C@@H]2N1C(=O)[C@@H](N)C12CC3CC(CC(O)(C3)C1)C2 | inactive
